# PubChem BioAssay (Tox21)
# Where “and” joins values, the source holds several entries; their conditions need not be identical. Identical values can stand only once. A structure can be active in one record and inactive in another. Calls of active or inactive are those of the source. Where a call stands in place of a potency, no number is given. Unless noted, the call rests on the fitted dose curve; in most records, active means well fitted curve in the direction sought with a large enough effect in the repeat runs; inconclusive means weak or mixed curves; inactive means no such curve, though single readings can be large; an effect the other way counts as inactive or inconclusive.
# Tests used:
# [1] = qHTS assay to identify small molecule antagonists of the thyroid receptor (TR) signaling pathway (AID 743065); further: nearly all actives have a fitted effect of over 55% in size
# Method in brief: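 GH3.TRE-Luc rat pituitary cells carrying two TR response elements driving luciferase were plated for 4 h, given compound plus 1 nM T3 (final), and incubated 23.5 h at 37 C. ONE-Glo luminescence measured reporter inhibition; CellTiter-Fluor fluorescence tracked cytotoxicity.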
# [2] = system: thyroid hormone receptor (rat, GH3 cells); test: qHTS assay to identify small molecule agonists of the thyroid receptor (TR) signaling pathway (AID 743066; calls by dose curve; further: potency means the concentration at half of the fitted maximal effect)
# [3] = molecular target: Estrogen receptor (Homo sapiens) (UniProt P03372); test: qHTS assay to identify small molecule antagonists of the estrogen receptor alpha (ER-alpha) signaling pathway (AID 743069; active means well fitted curve in the direction sought with a large enough effect in the signal ratio in the repeat runs, not every such curve was filed as active; inconclusive means weak or mixed curves, or effect the other way; inactive means no such curve, though single readings can be large or run the other way; the % refers to the signal ratio; further: potency means the concentration at half of the fitted maximal effect)
# Sequence of Estrogen receptor (Homo sapiens) (P03372 whole entry, looked up): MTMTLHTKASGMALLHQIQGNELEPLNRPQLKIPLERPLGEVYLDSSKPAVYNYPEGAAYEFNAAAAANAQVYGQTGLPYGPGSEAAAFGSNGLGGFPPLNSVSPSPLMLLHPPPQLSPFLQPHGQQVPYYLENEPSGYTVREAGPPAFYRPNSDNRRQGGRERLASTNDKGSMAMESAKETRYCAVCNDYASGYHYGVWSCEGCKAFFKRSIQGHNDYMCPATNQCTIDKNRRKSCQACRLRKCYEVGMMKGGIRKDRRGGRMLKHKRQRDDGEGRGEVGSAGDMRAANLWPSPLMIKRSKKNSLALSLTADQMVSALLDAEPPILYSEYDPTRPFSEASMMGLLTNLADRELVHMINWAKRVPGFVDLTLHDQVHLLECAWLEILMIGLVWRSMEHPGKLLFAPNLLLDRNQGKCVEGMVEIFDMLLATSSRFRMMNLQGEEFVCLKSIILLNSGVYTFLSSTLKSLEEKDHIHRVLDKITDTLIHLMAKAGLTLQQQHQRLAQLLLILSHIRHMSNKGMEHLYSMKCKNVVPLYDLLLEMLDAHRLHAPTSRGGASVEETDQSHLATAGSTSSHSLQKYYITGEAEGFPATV
# Method in brief: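 HEK293 cells stably carrying an ER-alpha-UAS-bla beta-lactamase reporter were pre-cultured overnight in 2% charcoal-stripped FBS medium. Test compounds in DMSO were added together with 17beta-estradiol for 18 hr at 37C. Read-out was fluorescence after 2 hr with LiveBLAzer B/G FRET substrate at room temperature.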
# [4] = qHTS assay to identify small molecule antagonists of the estrogen receptor alpha (ER-alpha) signaling pathway - cell viability counter screen (AID 743074; calls by dose curve; further: nearly all actives have a fitted effect of over 45% in size)
# [5] = molecular target: Estrogen receptor (Homo sapiens) (UniProt P03372); test: qHTS assay to identify small molecule agonists of the estrogen receptor alpha (ER-alpha) signaling pathway (AID 743075; calls by dose curve; further: potency means the concentration at half of the fitted maximal effect)
# [6] = molecular target: Estrogen receptor (Homo sapiens) (UniProt P03372); test: qHTS assay to identify small molecule agonists of the estrogen receptor alpha (ER-alpha) signaling pathway using the BG1 cell line (AID 743079); conditions: BG1Luc4E2 cells, ERE-luciferase agonist, 22 h; activation: at 70.3 µM (top of the series) unless noted; further: nearly all actives have a fitted effect of over 20% in size; further: potency means the concentration at half of the fitted maximal effect
# [7] = qHTS assay to identify small molecule antagonists of the estrogen receptor alpha (ER-alpha) signaling pathway using the BG1 cell line - cell viability counter screen (AID 743081);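 further: compound given together with 17beta-estradiol as the ER stimulus; nearly all actives have a fitted effect of over 45% in size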; further: potency means the concentration at half of the fitted maximal effect
# Aromatase (Homo sapiens) = Aromatase (Homo sapiens) (UniProt P11511); test: qHTS assay to identify aromatase inhibitors (AID 743083); further: nearly all actives have a fitted effect of over 55% in size; further: potency means the concentration at half of the fitted maximal effect
# Sequence of Aromatase (Homo sapiens) (P11511 whole entry, looked up): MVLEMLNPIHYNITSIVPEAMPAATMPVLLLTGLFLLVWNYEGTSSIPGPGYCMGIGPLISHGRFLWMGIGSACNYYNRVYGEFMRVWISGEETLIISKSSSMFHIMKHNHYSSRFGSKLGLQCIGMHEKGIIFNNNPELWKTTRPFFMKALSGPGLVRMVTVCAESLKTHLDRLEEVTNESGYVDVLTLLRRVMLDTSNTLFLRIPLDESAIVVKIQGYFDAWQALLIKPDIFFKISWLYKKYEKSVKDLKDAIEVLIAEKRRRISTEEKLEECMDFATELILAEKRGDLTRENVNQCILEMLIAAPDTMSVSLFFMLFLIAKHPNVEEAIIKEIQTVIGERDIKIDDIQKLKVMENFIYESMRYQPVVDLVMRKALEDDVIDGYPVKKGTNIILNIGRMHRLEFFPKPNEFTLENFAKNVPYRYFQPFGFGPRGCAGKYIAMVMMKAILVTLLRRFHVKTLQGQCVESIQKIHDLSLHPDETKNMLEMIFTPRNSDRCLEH
# [8] = qHTS assay to identify small molecule antagonists of the thyroid receptor (TR) signaling pathway - cell viability counter screen (AID 743064); further: nearly all actives have a fitted effect of over 50% in size; further: potency means the concentration at half of the fitted maximal effect
# Method in brief: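 Rat GH3 pituitary tumor cells stably expressing two TR response elements driving luciferase were plated, rested 4 h, then dosed with library compounds and T3 (1 nM final). After 23.5 h at 37 °C, CellTiter-Fluor was added for 30 min and fluorescence recorded.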
# [9] = qHTS assay to identify small molecule antagonists of the estrogen receptor alpha (ER-alpha) signaling pathway using the BG1 cell line (AID 743080; calls by dose curve;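 further: BG1 cells stimulated with 17beta-estradiol alongside compound; nearly all actives have a fitted effect of over 25% in size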; further: potency means the concentration at half of the fitted maximal effect)
# Method in brief: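 Quantitative HTS on the Tox21 10K library: BG1 cells with endogenous ER-alpha and ERE-luciferase reporter, 17beta-estradiol stimulation, 21.5 h compound exposure, luminescence endpoint with parallel fluorescence cytotoxicity counter-read.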
SMILES,Potency [1],Potency [2],Potency [3],Potency [4],Potency [5],Potency [6],Potency [7],Potency (Aromatase (Homo sapiens)),Potency [8],Potency [9]
CCc1cccc(CC)c1N,inactive,inactive,inactive,inactive,inactive,inactive,inactive,inactive,–,–
CC(COCC(C)OC(=O)c1ccccc1)OC(=O)c1ccccc1 (stereo not drawn),–,inactive,–,inactive,–,–,inactive,inactive,inactive,–
CC(=O)CC(=O)N(C)C,inactive,inactive,inactive,inactive,inactive,inactive,inactive,inactive,–,inactive
CCCCC(CC)COC(=O)c1ccc(C(=O)OCC(CC)CCCC)cc1 (stereo not drawn),–,inactive,–,inactive,–,–,inactive,inactive,inactive,–
CC(=O)c1nccs1,inactive,inactive,inactive,inactive,inactive,inactive and 48.6 µM (active),inactive,inactive,–,inactive
Cc1cc(CC(=O)O)n(C)c1C(=O)c1ccc(Cl)cc1,–,inactive,–,inactive,–,–,inactive,inactive,inactive,–
C=C(CC(=O)O)C(=O)O,–,inactive,–,inactive,–,–,inactive,inactive,inactive,–
CCCCCC(C)=O,–,inactive,–,inactive,–,–,inactive,inactive,inactive,–
Nc1nc(N)c2nc(-c3ccccc3)c(N)nc2n1,–,inactive,–,–,–,inactive and 68.6 µM (active),–,inactive,–,–
CCCOCC(C)O (stereo not drawn),–,inactive,–,inactive,–,–,inactive,inactive,inactive,–
N[C@@H](Cc1cc(I)c(Oc2ccc(O)c(I)c2)c(I)c1)C(=O)O,–,–,23.9 µM [inconclusive] (active) and inactive,inactive,9.51 µM [activator] (active) and inactive and 51 µM [fluorescent] (active),37.1 µM (active) and 40.2 µM (active),inactive,inactive,–,26.6 µM (active) and inactive and 8.02 µM (active)
CS(=O)(=O)c1ccc(Cl)cc1,–,inactive,–,inactive,–,–,inactive,inactive,inactive,–
CCCN(CCC)C(=O)SCC,–,–,inactive,inactive,inactive,inactive,inactive,inactive,inactive,–
Cc1ncc(CO)c(CO)c1O,–,–,–,inactive,–,–,inactive,inactive,inactive,–
O=[N+]([O-])c1cc(C(F)(F)F)ccc1Cl,–,inactive,–,inactive,–,–,inactive,inactive,inactive,–
COCN(COC)c1nc(N(COC)COC)nc(N(COC)COC)n1,–,–,inactive,inactive,inactive,inactive,inactive,inactive,inactive,–
CC(C=O)Cc1ccc(C(C)(C)C)cc1 (stereo not drawn),–,inactive,–,inactive,–,–,inactive,inactive,–,–
CCn1cc(C(=O)O)c(=O)c2cc3c(cc21)OCO3,–,inactive,–,inactive,–,–,inactive,inactive,inactive,–
O=C(c1ccccc1)c1ccc(O)c(O)c1O,–,inactive,inactive,inactive,61.6 µM [inconclusive] (active),61.1 µM (active),inactive,inactive,–,–

SMILES,Potency [1],Potency [2],Potency [3],Potency [4],Potency [5],Potency [6],Potency [7],Potency (Aromatase (Homo sapiens)),Potency [8],Potency [9]
CC(=O)Nc1ccc(CC(=O)O)cc1,–,–,inactive,inactive,inactive,inactive,inactive,inactive,inactive,–
Cc1nnc(NS(=O)(=O)c2ccc(N)cc2)s1,–,–,inactive,inactive,inactive,inactive,inactive,inactive,–,–
Cc1ccc(C)c(S(=O)(=O)O)c1,–,inactive,–,inactive,–,–,inactive,inactive,inactive,–
CC(C)(C)NC[C@H](O)COc1nsnc1N1CCOCC1,–,inactive,–,inactive,–,–,inactive,–,inactive,–
CC(=O)OC[C@H]1O[C@@](COC(C)=O)(O[C@H]2O[C@H](COC(C)=O)[C@@H](OC(C)=O)[C@H](OC(C)=O)[C@H]2OC(C)=O)[C@@H](OC(C)=O)[C@@H]1OC(C)=O,–,inactive,–,inactive,–,–,inactive,inactive,inactive,–
O=C1O[C@H]([C@H](O)CO)C(O)=C1O,–,inactive,–,inactive,–,–,inactive,inactive,inactive,–
c1cnc2c(c1)ccc1cccnc12,–,inactive,–,inactive,–,–,15.5 µM (active),6.17 µM (active) and 6.86 µM (active) and 9.69 µM (active),7.77 µM (active) and 6.86 µM (active) and 15.4 µM (active),–
NC1CCCCC1N (stereo not drawn),–,–,–,inactive,–,–,inactive,inactive,–,–
O=c1n(CCCN2CCN(c3cccc(Cl)c3)CC2)nc2ccccn12,–,inactive,–,inactive,–,–,inactive,inactive,inactive,–
O=C(O)C1=NN(c2ccc(S(=O)(=O)O)cc2)C(=O)C1,–,–,inactive,inactive,inactive,inactive,inactive,inactive,inactive,–
Cc1ccc(Cl)cc1,–,–,inactive,inactive,inactive,inactive,inactive,inactive,inactive,inactive
O=C1OC(=O)c2c(Cl)c(Cl)c(Cl)c(Cl)c21,–,inactive,–,inactive,–,–,inactive,inactive,inactive,–
CN1Cc2c(N)cccc2C(c2ccccc2)C1 (stereo not drawn),–,inactive,–,inactive,–,–,inactive,–,inactive,–
CCCOC(=O)NCCCN(C)C,–,inactive,–,inactive,–,–,inactive,inactive,inactive,–
CC[N+](CC)(CC(=O)Nc1c(C)cccc1C)Cc1ccccc1,–,–,–,inactive,–,–,inactive,inactive,inactive,–
Cc1cccc(C)c1[N+](=O)[O-],–,inactive and 61.1 µM (active),–,inactive,–,–,inactive,inactive,inactive,–
COc1ccccc1[N+](=O)[O-],–,inactive,–,inactive,–,–,inactive,inactive,inactive,–
CC1(C)[C@@H](O[C@H]2O[C@H](C(=O)O)[C@@H](O)[C@H](O)[C@H]2O[C@@H]2O[C@H](C(=O)O)[C@@H](O)[C@H](O)[C@H]2O)CC[C@]2(C)[C@H]3C(=O)C=C4[C@@H]5C[C@@](C)(C(=O)O)CC[C@]5(C)CC[C@@]4(C)[C@]3(C)CC[C@@H]12,–,inactive,–,inactive,–,–,inactive,inactive,inactive,–
